Eight compounds from PubChem BioAssay (NCI) can be followed below.

Among the test systems are SK-MEL-2 melanoma; SN12C renal; UO-31 renal; TK-10 renal; ACHN renal; CAKI-1 renal; A498 renal; CCRF-CEM leukemia; MOLT-4 leukemia; SR leukemia; RPMI-8226 leukemia; OVCAR-8 ovarian; OVCAR-5 ovarian; OVCAR-4 ovarian; SK-OV-3 ovarian; IGROV1 ovarian; OVCAR-3 ovarian; HS 578T breast; NCI/ADR-RES ovarian.
Common to all, as to assay: NCI-60 one-dose screen, 48 h (100 = growth as untreated, 0 = no growth, -100 = all killed)
Holding throughout (settings): 10 µM unless noted

About 83,000 compounds went through this panel and 20% of them were active in at least one assay; those are over-represented in the sample as a whole.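 A percent growth of 40 corresponds to 60% growth inhibition; 0 means no net growth; -100 means all cells died. Active threshold: below 10.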 Values without a mark were called inactive. Activity calls are given as the source filed them.

Regarding `Cc1nc(C)c(-c2nn3c(-c4cccc(F)c4)nnc3s2)s1`, the growth in the assay on SK-MEL-2 melanoma is 102%; in the assay with SN12C renal it was 97.6%; in the assay with UO-31 renal, 83.9%; in the assay with TK-10 renal, 77.6%; in the assay on ACHN renal, 117%; in the assay on CAKI-1 renal it was 103%. The growth in the assay on A498 renal is 67.5%; in the assay on CCRF-CEM leukemia, 90.4%; in the assay with MOLT-4 leukemia, 87%; in the assay on SR leukemia, 69.3%; in the assay on RPMI-8226 leukemia, 96.2%; with OVCAR-8 ovarian it was 94.7%. The growth with OVCAR-5 ovarian was 112%; with OVCAR-4 ovarian, 112%; in the assay with SK-OV-3 ovarian, 104%; in the assay on IGROV1 ovarian, 106%; with OVCAR-3 ovarian, 113%; in the assay on HS 578T breast, 105%. For the same compound, the growth with NCI/ADR-RES ovarian was 91.3%.
For `Cn1cc(Nc2nccc(-c3ccc(N4CCCC4)c(C#N)c3)n2)cn1`, the growth with SK-MEL-2 melanoma was 3.95% (active); with SN12C renal it was 44.9%; in the assay on UO-31 renal, 31.9%; in the assay with TK-10 renal it was 40.7%; with ACHN renal, 26.7%; in the assay on CAKI-1 renal, 16.7%. The growth with A498 renal was 48%; in the assay on CCRF-CEM leukemia, 34%; in the assay with MOLT-4 leukemia, 17.2%; in the assay with RPMI-8226 leukemia it was 27.1%; in the assay on OVCAR-5 ovarian, 88%; in the assay on OVCAR-4 ovarian it was 53.7%. Besides, the growth is 18.4% in the assay with SK-OV-3 ovarian, 25.3% in the assay with IGROV1 ovarian, 32.1% with OVCAR-3 ovarian and 42.2% in the assay on NCI/ADR-RES ovarian.
On to `COc1c(C)cnc(CSc2nc(-c3ccc(C)cc3)cn2-c2ccc(Cl)cc2)c1C`, for which the growth in the assay with SK-MEL-2 melanoma is 83%; in the assay with SN12C renal it was 94.4%; in the assay with UO-31 renal it was 63.2%; in the assay on TK-10 renal, 101%; in the assay on ACHN renal it was 98.9%; in the assay on CAKI-1 renal, 91.1%. The growth was 93.9% in the assay with A498 renal; 99.8% with CCRF-CEM leukemia; 73.5% in the assay with MOLT-4 leukemia; 74.8% in the assay with SR leukemia; 89.9% with RPMI-8226 leukemia; 97.5% in the assay with OVCAR-5 ovarian. The growth was 90.2% with OVCAR-4 ovarian; 91% in the assay with SK-OV-3 ovarian; 93.4% in the assay with IGROV1 ovarian; 93.5% in the assay with OVCAR-3 ovarian; 105% with HS 578T breast; 95.5% in the assay with NCI/ADR-RES ovarian.
Take `COc1ccc(OC)c(Nc2nc3nonc3nc2Nc2cccc(Br)c2)c1`: the growth with SK-MEL-2 melanoma is -17.4% (active); with SN12C renal, 12.4%; in the assay with UO-31 renal, 3.39% (active); with TK-10 renal, 7.4% (active); in the assay with ACHN renal, -22.5% (active); with CAKI-1 renal, 0.162% (active). Further, the growth with A498 renal was -39.9% (active); in the assay with CCRF-CEM leukemia it was 12.4%; in the assay on MOLT-4 leukemia, 3.8% (active); with SR leukemia, 19.6%; in the assay on RPMI-8226 leukemia it was 2.67% (active); in the assay with OVCAR-8 ovarian, 10.5%. Moreover, the growth with OVCAR-5 ovarian is 9% (active); with OVCAR-4 ovarian it was 12.1%; with SK-OV-3 ovarian it was 3.28% (active); with IGROV1 ovarian it was 46.1%; in the assay with OVCAR-3 ovarian, 10.1%; in the assay with HS 578T breast it was 7.84% (active). The growth in the assay with NCI/ADR-RES ovarian was 9.06% (active).
Take `CCC(=O)OC1=C(C)SC2=NC(c3ccc(Cl)c(Cl)c3)=CC(c3cc(OC)c(OC)c(OC)c3)N21` (stereo not given): the growth was 107% in the assay with SK-MEL-2 melanoma; 95.3% with SN12C renal; 82.1% with UO-31 renal; 133% in the assay on TK-10 renal; 102% with ACHN renal; 87.8% in the assay on CAKI-1 renal. Moreover, the growth was 116% with A498 renal; 90.7% in the assay with CCRF-CEM leukemia; 99.3% in the assay with MOLT-4 leukemia; 103% in the assay with SR leukemia; 95.8% in the assay on RPMI-8226 leukemia; 102% with OVCAR-5 ovarian. Besides, the growth in the assay on OVCAR-4 ovarian was 98.1%; with SK-OV-3 ovarian it was 105%; in the assay with IGROV1 ovarian, 106%; in the assay with OVCAR-3 ovarian, 108%; with HS 578T breast, 101%; in the assay on NCI/ADR-RES ovarian it was 105%.
Regarding `NC(N)=N/N=C/CO`, the growth in the assay with SK-MEL-2 melanoma is 107%; in the assay on SN12C renal it was 109%; in the assay on UO-31 renal, 80.9%; in the assay with TK-10 renal, 98.7%; in the assay with ACHN renal, 102%; with CAKI-1 renal, 99.4%. In addition, the growth in the assay on A498 renal was 117%; in the assay on CCRF-CEM leukemia, 93.8%; in the assay with MOLT-4 leukemia, 95.7%; in the assay with SR leukemia, 92%; in the assay on RPMI-8226 leukemia it was 103%; in the assay with OVCAR-8 ovarian, 103%. The growth in the assay on OVCAR-5 ovarian was 104%; in the assay with OVCAR-4 ovarian, 96%; in the assay on SK-OV-3 ovarian, 102%; with IGROV1 ovarian, 108%; in the assay on OVCAR-3 ovarian, 107%; in the assay with HS 578T breast it was 112%. Also, the growth in the assay with NCI/ADR-RES ovarian was 95.5%.
As for `CCOc1cc(C2C(Cl)C(=O)N2n2cnnc2)ccc1O` (stereo not given), the growth in the assay with SK-MEL-2 melanoma was 100%; in the assay on SN12C renal, 98.6%; in the assay with UO-31 renal, 86%; in the assay with TK-10 renal, 99.1%; in the assay on ACHN renal it was 96.7%; with CAKI-1 renal, 85.3%. Also, the growth with A498 renal was 101%; in the assay on CCRF-CEM leukemia, 93.6%; with MOLT-4 leukemia it was 100%; in the assay on RPMI-8226 leukemia it was 103%; with OVCAR-8 ovarian it was 95.5%; in the assay on OVCAR-5 ovarian, 106%. The growth was 98.2% in the assay with OVCAR-4 ovarian; 82.4% in the assay on SK-OV-3 ovarian; 104% in the assay with IGROV1 ovarian; 88.7% with HS 578T breast; 100% with NCI/ADR-RES ovarian.
Regarding `CSc1ccc(Cl)c(C(=O)Nc2sccc2C(N)=O)c1`, the growth is 92.7% in the assay with SK-MEL-2 melanoma; 93.6% in the assay with SN12C renal; 80.6% with UO-31 renal; 158% with TK-10 renal; 102% in the assay on ACHN renal; 112% with CAKI-1 renal. The growth in the assay on A498 renal is 94.2%; in the assay on CCRF-CEM leukemia, 94.1%; in the assay with MOLT-4 leukemia, 125%; with SR leukemia it was 104%; in the assay on RPMI-8226 leukemia, 95.3%; with OVCAR-8 ovarian, 94.4%. Moreover, the growth in the assay on OVCAR-5 ovarian is 98.2%; in the assay with OVCAR-4 ovarian it was 83.5%; in the assay with SK-OV-3 ovarian it was 115%; in the assay on IGROV1 ovarian, 105%; in the assay on OVCAR-3 ovarian it was 100%; with HS 578T breast it was 99.4%. The growth in the assay with NCI/ADR-RES ovarian was 99%.
